# High-throughput results from PubChem.
# In the library only some 7.4% were active in any assay of this set; here they are far more common.
# NPC1 prom act – NPC1 promoter activation | Huh7 NPC1 promoter luciferase reporter, 24 h | Potency, µM (top dose mostly 9.22 µM), actives largely listed as activators | actives 2.4% (n = 320,000); further: nearly all actives have a fitted effect of over 60% in size
#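 Cells: Huh7 expressing luciferase under the NPC1 promoter, 1500/well. Seeded 2 h, compound added, incubated 24 h at 37 °C. Luciferase reagent, 10 min ambient, then luminescence.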
# Rab9 prom act – activates the Rab9 promoter. Huh7 Rab9 promoter-luciferase reporter, luminescence, 24 h. Potency, µM (series often up to 9.22 µM), hits mostly activators. actives 2.8% (n = 320,000). AID 485297; further: nearly all actives have a fitted effect of over 60% in size
#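 Measured in stably transfected Huh7 cells bearing a Rab9 promoter–luciferase construct: 24 h compound treatment at 37 °C, followed by luminescence detection.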
# ELG1 genotox – inducers of genotoxicity in HEK293T ELG1-luciferase cells; actives 1.3% (n = 330,000); AID 504466; Potency, µM (top dose mostly 46 µM), hits mostly activators; HEK293T ELG1-luciferase reporter, luminescence, 16 h; further: nearly all actives have a fitted effect of over 60% in size
#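 After overnight (16 hr) compound treatment at 37 °C, ELG1-luciferase HEK293T cells were lysed with ONE-Glo; luminescence quantified 30 min later at room temperature.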
# FLuc counter – inhibits or activates purified firefly luciferase, miR-21 counter-screen | P08659 | actives 6.9% (n = 360,000) | purified FLuc, Km substrates, luminescence inhibition | Potency, µM (doses to about 57.5 µM), usual class: inhibitors; further: nearly all actives have a fitted effect of over 55% in size
# Target sequence (P08659 whole entry, looked up): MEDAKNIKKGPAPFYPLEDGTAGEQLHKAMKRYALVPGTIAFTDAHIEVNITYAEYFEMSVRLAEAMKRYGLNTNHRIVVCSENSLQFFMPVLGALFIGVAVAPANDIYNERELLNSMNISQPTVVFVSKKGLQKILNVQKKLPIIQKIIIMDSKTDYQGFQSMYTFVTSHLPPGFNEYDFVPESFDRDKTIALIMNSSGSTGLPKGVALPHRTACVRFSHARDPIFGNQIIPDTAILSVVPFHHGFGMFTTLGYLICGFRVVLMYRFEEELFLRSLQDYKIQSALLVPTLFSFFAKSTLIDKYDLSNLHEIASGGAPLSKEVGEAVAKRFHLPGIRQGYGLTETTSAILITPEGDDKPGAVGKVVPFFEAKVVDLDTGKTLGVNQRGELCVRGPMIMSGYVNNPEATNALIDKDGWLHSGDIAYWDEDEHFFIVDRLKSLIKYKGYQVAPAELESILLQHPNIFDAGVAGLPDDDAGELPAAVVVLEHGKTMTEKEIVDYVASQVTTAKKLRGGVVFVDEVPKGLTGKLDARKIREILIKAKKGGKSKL
#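 Purified P. pyralis luciferase (10nM final) with 10uM D-luciferin and 10uM ATP (Km levels) in 50mM Tris acetate pH 7.5, 10mM Mg acetate, 0.01% Tween-20, 0.05% BSA; qHTS 6-point titration, ~60 µM downward; luminescence read.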
# SMN2 splice up – SMN2 splice variant enhancement | HEK293 SMN2-luciferase splicing reporter, luminescence, 30-36 h | Potency, µM (titrated, usually from 46.1 µM), usual class: activators | actives 2.8% (n = 210,000); further: nearly all actives have a fitted effect of over 55% in size
#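 qHTS luciferase splicing reporter: luminescence rises when SMN2 exon 7 is included in transfected HEK293 cells. Compound exposure lasted 30-36 h at 37C, with 4.5 mM final sodium butyrate as control, followed by a ONE-Glo read.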
# A number is an active result; . = inactive; ? = inconclusive; / = no result shown; [ ] = remark or other dose. The call rests on the fitted dose curve; in most records, active means well fitted curve in the direction sought with a large enough effect; inconclusive means small, poorly fitted or top-dose-only effect, or another doubt; inactive means no such curve, though single readings can be large; an effect the other way counts as inactive or inconclusive.
SMILES,NPC1 prom act,Rab9 prom act,ELG1 genotox,FLuc counter,SMN2 splice up
Cc1ccc2c(CC(=O)N(Cc3ccc(Cl)cc3)Cc3ccco3)coc2c1,/,/,/,.,.
O=[N+]([O-])c1ccc(-[n+]2nc(-c3ccccc3)nn2-c2ccccc2)cc1,.,.,.,.,/
O=C(COc1ccc2ccccc2c1)Nc1cccc(C(=O)Nc2ccccc2C(=O)O)c1,.,.,.,23.9µM,.[1.84 µM]
CCCCn1c(N)c(N(CC(C)C)C(=O)c2ccc(S(=O)(=O)N3CCCCCC3)cc2)c(=O)[nH]c1=O,.,.,.,.,/
COc1cccc2[nH]c3ccccc3c(=O)c12,.,.,.,16.9µM,/
O=C(NNc1nc(-c2ccccc2)cs1)c1ccco1,.,.,.,?,.
CCn1c(SCC(=O)Nc2ccc(OCc3ccccc3)cc2)nnc1-c1ccco1,.,.,.,15µM,.
CC(C)n1c(CN(C)Cc2ccccc2)nc2c1c(=O)n(C)c(=O)n2C,.,.[1.84 µM],.,.,/
COc1ccc(O)c(/C=N/NC(=S)Nc2cccnc2)c1,.,.,.,9.5µM,.
O=C(COC(=O)c1ccccc1SCC(=O)NC1CCS(=O)(=O)C1)NC1CCS(=O)(=O)C1 (centres undefined),.,.,.,.,.
COc1cccc(NC(=O)/C=C/c2ccco2)c1,?,2.5µM,?,11µM,13µM
COc1ccc2c(c1)c(=O)c(S(=O)(=O)c1ccc(Cl)cc1)cn2Cc1cc(C)ccc1C,/,/,/,.,.
Brc1ccc(-c2cn3ccccc3n2)cc1,0.71µM,0.4µM,?,0.76µM,/
COc1ccc(N(C)C(=O)c2cc3c(s2)-c2ccccc2OC3)cc1,/,/,/,?,.
Cc1nc(-c2ccccc2)cc(=O)[nH]1,.,.,.,.,.
Cc1cc(C(=O)N/N=C/c2cc(N=Nc3ccccc3)ccc2O)n[nH]1,.,.,?,?,.
Clc1ccc(-c2nc3n(n2)Cc2ccccc2-3)cc1,3.16µM,1.58µM,?,0.536µM,0.501µM
O=C(Nc1ccc2c(c1)OCO2)N1CCN(Cc2ccco2)CC1,?,0.794µM,?,0.953µM,/
O=C(COc1ccccc1)NCC(=O)Nc1cccc(S(=O)(=O)NC2=NCCC2)c1,.,.,.,.,.
O=C(/C(C=Nc1cccc(C(F)(F)F)c1)=C(/O)c1ccco1)C(F)(F)F,.,.,?,24µM,?
COc1cc(OC)c(/C=N/n2c(C)nnc2C)c(OC)c1,.,.,.,.,.
Cc1ccc(C)c(S(=O)(=O)NC(C)C(=O)Nc2ccc(-c3nc4ccccc4s3)cc2)c1 (centres undefined),3.55µM,3.16µM,?,7.57µM,.
O=C(Nc1ncc(Cc2cccc(Cl)c2)s1)C1=NCCN1,.,.,.,.,.
Cc1ccc(Nc2nc(N)c3ccccc3n2)cc1Cl,0.56µM,0.63µM,?,0.95µM,/
Oc1ccc(N=Cc2ccc(OCc3ccccc3)cc2)cc1,.,.,?,13µM,/
SMILES,NPC1 prom act,Rab9 prom act,ELG1 genotox,FLuc counter,SMN2 splice up
COc1cc2ccccc2cc1C(=O)Nc1ccc(N2CCN(C(=O)C(C)C)CC2)cc1,.,.,.,.,/
CC(=O)Nc1cccc(C(=O)OCC(=O)NC(=O)c2ccccc2)c1,.,.,.,.,/
CC(=O)N1c2ccc(S(=O)(=O)N3CCCCC3)cc2CC1C(=O)NCc1ccccc1C (centres undefined),.,.,.,.,/
c1cncc(-c2nc3cc4ccccc4cc3[nH]2)c1,?,1.58µM,?,0.601µM,3.98µM
O=C(c1cnn(-c2ccccc2)c1)c1ccc2ccccc2c1O,?,?,?,7.57µM,12.6µM
CC1=NN(c2ccccc2)C(=O)/C1=C/c1cc2cc(C)ccc2nc1N1CCCCC1,?,?,.,?,?
CC(=O)Nc1ccc(C(=O)OCC(=O)c2cccc([N+](=O)[O-])c2)cc1,.,.,.,.,.
CCOc1ccc(N=C/C=C/c2ccccc2)c(O)c1,?,?,?,8.5µM,/
C(#Cc1ccc2c(c1)COc1c3ccccc3nn1-2)c1ccccc1,?,?,?,12µM,/
CC(=O)Oc1ccc(/C=C2\N=C(C3CCCCC3)OC2=O)cc1,.,.,.,17µM,.
COc1ccc(OC)c(NC(=O)c2ccc(OC3CSC3)cc2)c1,.,.,.,11µM,.
O=C(Nc1ncc(Cc2cccc(Cl)c2)s1)c1cccs1,?,?,.,15µM,.
CC(C)(C)NC(=S)NCCc1ccccc1,3.16µM,1.78µM,?,10.7µM,/
COc1n[nH]c(C(=O)Nc2nc3ccccc3s2)c1[N+](=O)[O-],?,?,16µM,15µM,11µM
